# Experimental data published in PubChem BioAssay (NCATS).
# Several values for one entry are separate records, joined by “and”; a condition that tells them apart may be missing. Identical values can stand only once. Inconclusive results are not listed. Entries that show only a call come without a potency. Activity calls are given as the source filed them. Calls follow the shape of the dose curve; as a rule, active = well fitted curve in the direction sought with a large enough effect; inconclusive = small, poorly fitted or top-dose-only effect, or another doubt; inactive = no such curve, though single readings can be large; an effect the other way counts as inactive or inconclusive.
# What was measured:
# [1] = tested on: Zika virus NS2B-NS3 protease; experiment: Primary screen GU AMC qHTS for Zika virus inhibitors (AID 1347154); also: nearly all actives have a fitted effect of over 70% in size; also: potency is read from the fitted curve at half-maximal effect
# In short: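 Unlinked Zika NS2B hydrophilic domain/NS3 protease domain noncovalent complex (25 nM final) in 10 mM Tris-HCl pH 8.0, 0.01% Tween 20, with AMC peptide substrate. Fluorescence (ex 340, em 450 nm) change over 15 min, room temperature; percent inhibition fitted to 4-parameter Hill equation.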
# [2] = qHTS to identify inhibitors of the type 1 interferon - major histocompatibility complex class I in skeletal muscle: primary screen against the NCATS Mechanism Interrogation Plate v5.0 (MIPE) Libary (AID 1347411); also: nearly all actives have a fitted effect of over 65% in size; also: potency is read from the fitted curve at half-maximal effect
# In short: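 HLA-B HiBit myoblasts, dexamethasone-free medium + 4 ng/ml IFN-b, 24 h compound, 11-pt 1:3 from 46 uM final. Readout: Nano-Glo HiBiT lytic luminescence after 10 min lysis, RT.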
# [3] = Vero cells viability qHTS for Zika virus inhibitors (AID 1347167)
# In short: (§1)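 To flag cytotoxic protease inhibitors, viability is measured by ATP-dependent luminescence (CellTiter Glo) after cells attached overnight receive compound for 24 to 48 hours in DMEM with 4% FBS.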
# [4] = HepG2 cells viability qHTS for Zika virus inhibitors (AID 1347168)
# In short: as §1
# [5] = qHTS to identify inhibitors of the type 1 interferon - major histocompatibility complex class I in skeletal muscle: primary screen against the NCATS LOPAC collection (AID 1347405);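 also: human myoblasts with HiBiT tag on endogenous HLA-B stimulated by IFN-beta; lytic HiBiT luminescence reporting HLA-B protein level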
# In short: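 HLA-B HiBiT myoblasts, IFN-b 4 ng/ml, dexamethasone-free medium; compounds 7-pt 1:4.3 titration, top 46 uM final; 24 h at 37 C; Nano-Glo HiBiT lytic reagent, 10 min RT, luminescence.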
# [6] = qHTS to identify inhibitors of the type 1 interferon - major histocompatibility complex class I in skeletal muscle: primary screen against the NCATS Pharmaceutical Collection (AID 1347407);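 also: luminescence of HiBiT knocked into endogenous HLA-B as interferon-induced MHC class I level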
# In short: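 Luminescence from HiBiT-tagged endogenous HLA-B*08:01 served as the read-out of IFN-beta-induced MHC class I in CRISPR-engineered C25cl48 myoblasts. Cells received 4 ng/ml IFN-beta plus compound (high final 46 uM, […]) for 24 h.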
# [7] = qHTS for inhibitors of adenylyl cyclases using a fission yeast platform: a pilot screen against the NCATS LOPAC library (AID 1347410)
# In short: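 Fission yeast qHTS: CHP2027 cells (AC9-GNAS-PDE4D2, fbp1-GFP), 5x10^6 cells/mL working density, EMM + His/Lys/Ura; LOPAC at up to 57 µM final; 18 h dark, 30C; GFP by laser cytometry. DPI positive control, DMSO vehicle.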
# [8] = molecular target: Protein phosphatase 1D (Homo sapiens) (UniProt O15297); experiment: RapidFire Mass Spectrometry qHTS Assay for Modulators of WT P53-Induced Phosphatase 1 (WIP1) (AID 1347424);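 also: amount of dephosphorylated VEPPL-S-QETFS peptide product formed by WIP1; series mostly up to about 63 µM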
# In short: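 Mass-spectrometric measurement of dephosphorylated peptide after a 5 min room-temperature reaction of 10 nM WIP1 with 2 uM phosphopeptide, following 1 h compound preincubation in 30 mM MgCl2 buffer.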
# [9] = molecular target: Protein phosphatase 1D (Homo sapiens) (UniProt O15297); experiment: Rhodamine-PBP qHTS Assay for Modulators of WT P53-Induced Phosphatase 1 (WIP1) (AID 1347425)
# In short: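 Steps: enzyme with Rh-PBP sensor and compounds, room-temperature incubation of 1 hr, baseline read, addition of VEPPL-pS-QETFS (10 uM final), kinetic fluorescence reads at 525/598 nm. Activity equals final minus baseline signal.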
# [10] = Validation qHTS assay for inhibitors of Activation Induced Cytidine Deaminase (AID): UDG Counterscreen signal (AID 1347427)
# In short: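 Fluorescence at 560 nm excitation, 665 nm emission reports UDG signal after 250 mM NaOH (2x) addition and 30 min. Enzymes (AID 1 uM, UDG 2 U/mL, at 4/3x) preincubated 10 min with compound, then 4 h with 4x 250 nM DJC20/DJC23 substrate at room temperature.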
# [11] = molecular target: Single-stranded DNA cytosine deaminase (Homo sapiens) (UniProt Q9GZX7); experiment: Validation qHTS assay for inhibitors of Activation Induced Cytidine Deaminase (AID): AID signal (AID 1347429)
# In short: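 AID+UDG coupled FRET deamination; cpds up to 114 uM final; DJC20/DJC23 substrate, 4 hr RT; NaOH stop, 30 min RT; read Ex 540/Em 590.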
# [12] = molecular target: Lysine-specific demethylase 5B (Homo sapiens) (UniProt Q9UGL1); experiment: Optimization screen for KDM5B Histone Demethylases FDH coupled qHTS against the LOPAC library (AID 1347166)
# In short: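 KDM5BDeltaAP (200nM final) in 50mM HEPES pH 7.5, 0.01% Tween-20 was preincubated with compound for 10 min at room temperature. A substrate mix of 12.5uM H3K4Me3, 25uM a-ketoglutarate, ascorbate, Fe2+, NAD+ and formaldehyde dehydrogenase was then added. NADH fluorescence (340/450 nm) was read initially and after 30 min.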
# [13] = tested on: Zika virus NS2B-NS3 protease (unlinked complex); experiment: Primary screen GU Rhodamine qHTS for Zika virus inhibitors: Unlinked NS2B-NS3 protease assay (AID 1347159); also: nearly all actives have a fitted effect of over 60% in size
# In short: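 Unlinked NS2B/NS3, 25 nM; Rhod110 peptide, 1.5 microM; compounds, up to 114 microM. Reaction run 15 min at RT in 10 mM Tris-HCl pH 8.0, 0.01% Tween 20; kinetic fluorescence change fitted with a 4-parameter Hill model.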
# [14] = tested on: Zika virus NS2B-NS3 protease (linked construct); experiment: Primary screen NINDS Rhodamine qHTS for Zika virus inhibitors (AID 1347160); also: nearly all actives have a fitted effect of over 55% in size
# In short: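 Single-chain NS2B-NS3 protease, 25 nM, pH 8.0; compounds preincubated 15 min. Activity: Rhodamine110 release from 1.5 microM substrate over 15 min, room temperature, data fitted to 4-parameter Hill.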
# [15] = Tertiary RLuc qRT-PCR qHTS assay for Zika virus inhibitors (AID 1347169); also: top concentration of the series differs between compounds; nearly all actives have a fitted effect of over 55% in size
# In short: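 Vero, 1,000 cells/well, o/n 37 C; cpd pinned in DMSO; ZIKV-RLuc Cambodian, MOI 1-2, 48-72 h 37 C; live-cell RLuc substrate, lum read at 1-1.5 h.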
# Sequence of Lysine-specific demethylase 5B (Homo sapiens) (Q9UGL1 whole entry, looked up): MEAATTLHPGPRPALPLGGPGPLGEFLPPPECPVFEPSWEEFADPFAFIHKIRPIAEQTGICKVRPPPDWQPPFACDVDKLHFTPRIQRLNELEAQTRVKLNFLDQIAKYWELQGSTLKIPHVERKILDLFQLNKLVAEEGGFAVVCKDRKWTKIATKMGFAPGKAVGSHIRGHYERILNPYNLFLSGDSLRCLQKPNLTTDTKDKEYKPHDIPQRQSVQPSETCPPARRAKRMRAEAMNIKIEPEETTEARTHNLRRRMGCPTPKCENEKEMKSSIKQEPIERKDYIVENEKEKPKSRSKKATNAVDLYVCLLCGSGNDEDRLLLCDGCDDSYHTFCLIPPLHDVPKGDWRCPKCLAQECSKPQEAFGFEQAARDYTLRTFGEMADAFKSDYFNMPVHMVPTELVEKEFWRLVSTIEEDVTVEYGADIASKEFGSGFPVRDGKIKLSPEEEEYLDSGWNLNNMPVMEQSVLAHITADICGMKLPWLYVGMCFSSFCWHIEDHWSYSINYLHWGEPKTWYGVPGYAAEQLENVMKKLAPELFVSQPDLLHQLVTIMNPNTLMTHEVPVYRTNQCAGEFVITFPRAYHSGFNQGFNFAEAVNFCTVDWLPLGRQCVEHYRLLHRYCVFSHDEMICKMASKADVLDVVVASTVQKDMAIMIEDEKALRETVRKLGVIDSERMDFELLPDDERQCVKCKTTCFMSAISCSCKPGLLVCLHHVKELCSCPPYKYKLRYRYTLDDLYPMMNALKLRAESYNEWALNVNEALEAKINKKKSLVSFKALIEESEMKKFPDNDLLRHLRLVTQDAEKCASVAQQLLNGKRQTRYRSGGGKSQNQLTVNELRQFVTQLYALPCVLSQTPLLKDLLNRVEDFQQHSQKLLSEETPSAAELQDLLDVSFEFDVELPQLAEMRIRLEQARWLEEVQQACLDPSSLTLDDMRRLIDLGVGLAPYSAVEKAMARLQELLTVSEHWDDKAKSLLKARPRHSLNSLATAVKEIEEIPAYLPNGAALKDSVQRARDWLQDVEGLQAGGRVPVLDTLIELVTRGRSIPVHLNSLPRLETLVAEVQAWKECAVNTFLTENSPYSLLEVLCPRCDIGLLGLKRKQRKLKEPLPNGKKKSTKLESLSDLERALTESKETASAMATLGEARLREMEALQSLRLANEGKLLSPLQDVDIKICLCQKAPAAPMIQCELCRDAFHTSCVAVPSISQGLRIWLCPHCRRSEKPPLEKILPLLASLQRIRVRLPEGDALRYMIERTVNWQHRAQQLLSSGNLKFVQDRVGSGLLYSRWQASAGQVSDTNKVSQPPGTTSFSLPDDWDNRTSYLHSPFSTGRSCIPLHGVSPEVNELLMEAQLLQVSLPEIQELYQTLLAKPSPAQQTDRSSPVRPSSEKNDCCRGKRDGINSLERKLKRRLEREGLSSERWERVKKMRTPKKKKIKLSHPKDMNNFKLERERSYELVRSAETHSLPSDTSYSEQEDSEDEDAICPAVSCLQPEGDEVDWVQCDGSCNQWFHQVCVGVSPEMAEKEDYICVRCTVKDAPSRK
# Sequence of Protein phosphatase 1D (Homo sapiens) (O15297 whole entry, looked up): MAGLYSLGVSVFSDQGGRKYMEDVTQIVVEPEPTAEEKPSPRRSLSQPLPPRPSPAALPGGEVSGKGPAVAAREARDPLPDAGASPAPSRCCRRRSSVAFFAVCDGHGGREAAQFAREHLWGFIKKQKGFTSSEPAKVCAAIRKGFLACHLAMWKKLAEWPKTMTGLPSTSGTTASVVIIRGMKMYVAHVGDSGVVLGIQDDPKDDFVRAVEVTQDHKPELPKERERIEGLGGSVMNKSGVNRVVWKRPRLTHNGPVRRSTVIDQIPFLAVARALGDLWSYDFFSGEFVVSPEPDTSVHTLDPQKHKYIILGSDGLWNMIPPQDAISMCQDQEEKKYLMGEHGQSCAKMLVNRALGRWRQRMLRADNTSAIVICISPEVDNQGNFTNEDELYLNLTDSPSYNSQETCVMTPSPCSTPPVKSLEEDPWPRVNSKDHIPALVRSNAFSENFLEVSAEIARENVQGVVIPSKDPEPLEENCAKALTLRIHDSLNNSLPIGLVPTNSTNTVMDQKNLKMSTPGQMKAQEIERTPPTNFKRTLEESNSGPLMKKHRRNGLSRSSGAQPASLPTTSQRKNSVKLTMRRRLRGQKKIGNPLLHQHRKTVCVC
# Sequence of Single-stranded DNA cytosine deaminase (Homo sapiens) (Q9GZX7 whole entry, looked up): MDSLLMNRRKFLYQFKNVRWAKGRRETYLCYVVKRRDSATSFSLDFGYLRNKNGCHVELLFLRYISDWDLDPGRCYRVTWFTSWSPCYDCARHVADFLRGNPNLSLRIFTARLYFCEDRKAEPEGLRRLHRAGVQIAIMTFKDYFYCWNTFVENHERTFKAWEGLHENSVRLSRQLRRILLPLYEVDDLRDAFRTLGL
structure (smiles),measurement,setting,value
CCCn1c(=O)c2[nH]c(C34CC5CC3C[C@@H](C5)C4)nc2n(CCC)c1=O,Potency,[1],inactive
same,Potency,[2],inactive
CS(=O)(=O)Oc1ccc2c(NC(N)=O)c(C(=O)c3ccc(Cl)cc3Cl)oc2c1,Potency,[1],inactive
same,Potency,[2],inactive
Nc1cccc(S(=O)(=O)N2CCCN(S(=O)(=O)c3ccc4c(c3)OCCO4)CC2)c1,Potency,[1],inactive
same,Potency,[2],inactive
OC[C@H](Cc1ccccc1)Nc1nc(Oc2ccc3c(c2)CCC3)nc2c1ncn2Cc1ccc(-c2ccccc2)cc1,Potency,[1],inactive
same,Potency,[2],inactive
COc1ccc(-c2ccc3c(N4CCOCC4)nc(N4C[C@@H](C)O[C@@H](C)C4)nc3n2)cc1CO,Potency,[1],19.2 µM (active)
same,outcome,[3],inactive
same,outcome,[4],inactive
NC(=O)c1ccc(I)c([N+](=O)[O-])c1,Potency,[1],inactive
same,Potency,[2],inactive
CC(=O)Oc1ccccc1C(=O)O,Potency,[1],21.2 µM (active)
same,Potency,[5],inactive
same,outcome,[6],inactive
same,outcome,[7],inactive
same,Potency,[2],inactive
same,Potency,[8],inactive
same,outcome,[9],inactive
same,outcome,[10],inactive
same,Potency,[11],inactive
O=C(C1CC1)N1CC[C@@H](Cn2c(-c3ccc(-c4ccc5occc5c4)cc3)nc3cnccc32)C1,Potency,[1],10.8 µM (active)
same,outcome,[3],inactive
same,outcome,[4],inactive
same,Potency,[2],inactive
CC(C)(C)OC(=O)CN(Cc1ccc(Cl)cc1)Cc1ccc([N+](=O)[O-])s1,Potency,[1],inactive
same,Potency,[2],inactive
Cc1cc([C@@H](C)Nc2ccccc2C(=O)O)c2nc(N3CCOCC3)cc(=O)n2c1,Potency,[1],inactive
same,Potency,[2],inactive
CCC(C)(C)C(=O)O[C@H]1C[C@@H](C)C=C2C=C[C@H](C)[C@H](CC[C@@H]3C[C@@H](O)CC(=O)O3)[C@H]21,Potency,[1],inactive
same,outcome,[6],inactive
same,Potency,[2],inactive
same,Potency,[8],inactive
same,outcome,[9],inactive
COc1ccc(CC2=NN3C([C@@H](CCc4ccccc4)[C@@H](C)O)=NC(C)C3C(=O)N2)cc1OC (some centres undefined),Potency,[1],inactive
same,Potency,[2],inactive
COc1ccc2nc(S(=O)Cc3ncc(C)c(OC)c3C)[nH]c2c1 (centres undefined),Potency,[1],inactive
same,outcome,[6],inactive
same,Potency,[2],inactive
same,Potency,[8],inactive
same,outcome,[9],inactive
NC[C@H](O)c1ccc(O)c(O)c1,Potency,[1],10.2 µM (active) and 11.9 µM (active)
same,Potency,[5],inactive
same,outcome,[6],inactive
same,outcome,[7],inactive
same,outcome,[9],inactive
same,outcome,[10],inactive
same,Potency,[11],inactive
C[C@]1(c2nc3c(C(N)=O)cccc3[nH]2)CCCN1,Potency,[1],inactive
same,Potency,[2],inactive
NCCc1ccc(O)c(O)c1,Potency,[1],inactive
same,Potency,[5],inactive
same,outcome,[6],inactive
same,outcome,[7],inactive
same,Potency,[2],inactive
same,Potency,[8],inactive
same,outcome,[9],inactive
same,outcome,[10],inactive
same,Potency,[11],inactive
O=C(Nc1nc2ccccc2n1CCN1CCOCC1)c1cccc([N+](=O)[O-])c1,Potency,[1],inactive
same,outcome,[12],inactive
same,outcome,[7],inactive
same,Potency,[2],inactive
same,outcome,[10],inactive
same,Potency,[11],inactive
CCOC(=O)N1CCC(=C2c3ccc(Cl)cc3CCc3cccnc32)CC1,Potency,[1],inactive
same,outcome,[12],inactive
same,Potency,[5],inactive
same,outcome,[7],inactive
same,Potency,[8],inactive
same,outcome,[9],inactive
same,outcome,[10],inactive
same,Potency,[11],inactive
Cc1oncc1C(=O)Nc1ccc(C(F)(F)F)cc1,Potency,[1],inactive
same,outcome,[12],inactive
same,outcome,[7],inactive
same,Potency,[2],18.6 µM (active)
same,Potency,[8],inactive
same,outcome,[9],inactive
same,outcome,[10],inactive
same,Potency,[11],inactive
N#Cc1ccc(C(c2ccc(C#N)cc2)n2cncn2)cc1,Potency,[1],inactive
same,Potency,[2],inactive
COc1cccc2cc(-c3nc(C4CCC(C(=O)O)CC4)n4ncnc(N)c34)[nH]c12 (centres undefined),Potency,[13],inactive
same,Potency,[14],inactive
CCOc1cc(C(=O)Nc2ccc(Cl)c(-c3nc4ccccc4[nH]3)c2)cc(OCC)c1OCC,Potency,[13],inactive
same,Potency,[14],inactive
O=C(O)[C@@H](c1ccc(OCc2ccc3ccccc3n2)cc1)C1CCCC1,Potency,[1],inactive
same,Potency,[2],inactive
Nc1ncnc2nc(-c3ccc(N4CCOCC4)nc3)cc(-c3cccc(Br)c3)c12,Potency,[2],inactive
same,outcome,[10],inactive
same,Potency,[11],inactive
CCCCNc1cc(C(=O)O)cc(S(N)(=O)=O)c1Oc1ccccc1,outcome,[3],inactive
same,outcome,[4],inactive
same,Potency,[15],inactive
same,Potency,[5],inactive
same,outcome,[6],inactive
same,outcome,[7],inactive
same,Potency,[2],inactive
same,Potency,[8],inactive
same,outcome,[9],inactive
same,outcome,[10],inactive
same,Potency,[11],inactive
